Results as given in PubChem BioAssay AID1030 (National Center for Advancing Translational Sciences (NCATS), 2008).
Several values for one entry are separate records, joined by “and”; a condition that tells them apart may be missing. Equal entries are not always repeated. Out of some 220,000 compounds screened, about 16,000 (7.3%) were called active. Not shown: some 25% with an inconclusive outcome. The call rests on the fitted dose curve; in most records, active means well fitted inhibition curve with a large enough effect (not every such curve was filed as active); inconclusive means small, poorly fitted or top-dose-only effect, or another doubt; inactive means no such curve, though single readings can be large or run the other way. The list comes from a sample in which actives are over-represented; it also holds similar structures and randomly drawn compounds.

Biological target: Aldehyde dehydrogenase 1A1 (Homo sapiens) (UniProt P00352)
Test: qHTS Assay for Inhibitors of Aldehyde Dehydrogenase 1 (ALDH1A1);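 on activity, negative = inhibition: plate controls were no enzyme wells and a reference inhibitor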
Conditions: Purified ALDH1A1, NADH fluorescence, propionaldehyde substrate; series mostly up to 75.3 µM; activity, negative = inhibition: at the top concentration
Potency means the concentration at half of the fitted maximal effect.

Chain of Aldehyde dehydrogenase 1A1 (Homo sapiens) (P00352 whole entry, looked up): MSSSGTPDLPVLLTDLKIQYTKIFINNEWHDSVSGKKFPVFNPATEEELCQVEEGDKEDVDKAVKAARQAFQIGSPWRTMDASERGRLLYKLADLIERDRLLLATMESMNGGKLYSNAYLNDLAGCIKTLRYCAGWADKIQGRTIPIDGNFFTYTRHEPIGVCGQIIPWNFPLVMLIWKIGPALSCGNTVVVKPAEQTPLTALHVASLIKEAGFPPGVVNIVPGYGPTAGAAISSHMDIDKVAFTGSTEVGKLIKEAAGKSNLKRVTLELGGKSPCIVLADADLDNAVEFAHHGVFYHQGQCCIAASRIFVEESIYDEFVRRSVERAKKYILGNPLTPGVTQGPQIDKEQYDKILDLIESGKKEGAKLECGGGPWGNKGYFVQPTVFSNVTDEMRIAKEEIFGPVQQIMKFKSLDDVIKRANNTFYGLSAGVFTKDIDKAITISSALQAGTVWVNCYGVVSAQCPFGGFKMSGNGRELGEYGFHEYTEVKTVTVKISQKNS

activity, negative = inhibition, inactive:
C=CCn1c(CCc2ccc(OC(C)C)cc2)n[nH]c1=S -5.12%
Fc1cc(Br)ccc1NC(=S)Nc1cccnc1 4.56%
COC(=O)CNC(=O)c1ccc(OC2CCN(C(=O)C3CC3)CC2)cc1 0.14%
Cc1ccc(-c2csc(NC(=O)Cn3[nH]c(=O)c4ccccc4c3=O)n2)cc1 3.41%
CC(=O)c1ccc2c(c1)OCCOCCOc1ccc(C(C)=O)cc1OCCOCCO2 5.45%
CCn1c(Cc2ccccc2)nnc1SCC(=O)Nc1ccccc1 3.56%
O=C(O)C1C2CC2CN1C(=O)c1ccc(Cl)cc1Cl (centres undefined) 1.47%
O=C(Nc1ccc2c(c1)C(=O)OC2)Nc1cccc2ccccc12 4.39%
Cc1cccc(NC(=S)NCCN(C2CCCCC2)C2CCCC2)c1 2.22%
C[C@H]1Cc2c(COc3ccccc3)nc3c(c2CO1)CN(C(=O)NCc1ccco1)CC3 -1.72% [at 13.5 µM]
Cc1cccnc1NC(=O)CSc1nnc(COc2ccc(C(C)C)cc2)n1C 9.2%
O=C(CN1CCN(c2ncccn2)CC1)Nc1ccccc1C(F)(F)F 3.02%
CC1(C)CC(=O)C(C2=NC(C)(C)Cc3ccccc32)=C(O)C1 8.55%
COc1ccc(S(=O)(=O)N2CCN(C(=O)c3cc(C)oc3C)CC2)cc1 -3.86%
N#CCc1ccc(OC(=O)c2cccnc2)cc1 14%
O=C(O)COc1ccc(/C=N/O)cc1Br -1.14%
Cc1ccc(SCC(=O)Nc2ncc(C)s2)cc1 10.3%
O=C(C1CCCN1S(=O)(=O)c1ccc(Br)cc1)N1CCOCC1 (centres undefined) 1.94%
CCc1ccccc1NC(=O)CSc1nnc(-c2ccncc2)o1 -0.724%
COCCOC(=O)C1=C(C)NC(=O)NC1c1ccc(Cl)cc1 (centres undefined) -3.24%
COc1ccc(NC(=S)N2CCCC(CO)C2)c(OC)c1 (centres undefined) 4.06%
COc1ccc(N(C)S(=O)(=O)c2cccc3nsnc23)cc1 12.9%
COc1ccc(NC(=S)NCCN2CCC(C)CC2)cc1 0.486%
COc1ccc(CCNCC(O)Cn2ccc3ccccc32)cc1OC (centres undefined) 3.09%
CN(Cc1cccs1)C(=O)Cc1c[nH]c2ccccc12 3.39%
CSc1nc(C)nc(C2CC2)c1C#N -9.62%
CCC(=O)NCc1cc(-c2nn(C)c(=O)c3ccccc23)ccc1OC -15.6%
Cc1c(CCO)sc[n+]1CC(=O)OC12CC3CC(CC(C3)C1)C2 5.18%
CS(=O)(=O)N1CCc2cc(C(=O)Nc3ccccc3)ccc21 0.559%
Cc1ccc(NC(=O)c2oc(=O)c3ccccc3c2-c2ccccc2)c(C)c1 -15.4%
Cc1cc(NC(=O)Nc2ccccc2[N+](=O)[O-])no1 -5.73%
O=C(Cc1ccccc1)NNS(=O)(=O)c1ccc([N+](=O)[O-])cc1 15.8%
O=C(Cn1nnc2ccccc2c1=O)NCc1ccc(Cl)cc1 0.87%
CN1C(=O)/C(=C\c2cc(Br)cs2)c2ccccc21 -2.78%
N#Cc1ccc(-c2nc3cc(C#N)c(C#N)cc3nc2-c2ccccc2)cc1C#N 23.4%
CN(Cc1cccc2ncccc12)C(=O)CC1C(=O)NCCN1Cc1ccc(F)cc1 (centres undefined) -10%
CCOc1ccc(OCC)c(NC(=O)C2CCN(S(=O)(=O)c3c(C)noc3C)CC2)c1 4.05%
C/C(CC(=O)Nc1ccc(C)cc1C)=N\NC(=O)C(C)C 5.05%
CC(=O)c1c(C)[nH]c(C(=O)Nc2cc(S(=O)(=O)N(C)C)ccc2C)c1C -7.28%
C/C(=N\NC(=O)c1ccccc1C)c1ccc(N2CCOCC2)cc1 5.33%
CCN1C(=O)N[C@@H](c2ccccc2)C(C(=O)OC)=C1C 17.9% [at 13.5 µM]
O=C(COC(=O)c1ccccc1C(=O)N1CCN(c2ccccc2)CC1)NCc1ccccc1 11.5%
CN1CCN(S(=O)(=O)c2ccc(NC(=O)C3CCCO3)cc2)CC1 (centres undefined) -9.73%
COC(=O)C(NS(=O)(=O)c1ccc(F)cc1)c1ccccc1 (centres undefined) 1.82%
CCOc1ccc(S(=O)(=O)Nc2nc3cc(OC)ccc3s2)cc1 -16.8%
Cc1ccc(CN2CCN(Cc3cccc(C)n3)CC2CCO)cc1 (centres undefined) -7.49%
COc1ccc(C(=O)CN2C(=O)NC(C)(c3ccc(C)cc3)C2=O)cc1OC (centres undefined) 8.24%
CCOc1ccc(S(=O)(=O)N(CC(=O)NCC(F)(F)F)Cc2ccco2)cc1 3.47%
O=C1C(Cl)=C(N2CCOCC2)C(=O)N1c1ccccc1 -8.32%
O=C(CSCc1c(F)cccc1Cl)NCC1CCCO1 (centres undefined) 2.6%
CCOCCCNCc1ccc(OCc2ccc(F)cc2)c(OC)c1 0.342%
CN(C)/C=C/C(=O)c1cnc2sccn2c1=O 6.38%
COc1ccc(C(=O)Oc2cc(/C=N/NS(=O)(=O)c3ccc(C)cc3)ccc2OC)cc1 4.16%
c1ccc(Cc2cc[n+](Cc3ccccc3)cc2)cc1 -6.45%
COC(=O)C1=C(C)OC(N)=C(C#N)C1c1cc(OC)ccc1OC (centres undefined) 3.09%

Potency, active:
CCN(CC(=O)NCCc1ccccc1)S(=O)(=O)c1ccccc1 35.5 µM
CC(C)C(C)(C#N)NC(=O)CSc1nc2scc(-c3ccccc3)c2c(=O)[nH]1 (centres undefined) 11.2 µM
C=CC(=O)c1ccc2ccccc2c1 11.2 nM and 100 nM
Cc1cc(C)n(-c2nc(SCC(=O)N3CCCC3)c3c4c(sc3n2)CCCC4)n1 14.1 µM
COc1ccc2c(CN3CCN(S(=O)(=O)c4cccs4)CC3)cc(=O)oc2c1 14.1 µM
CC(OC(=O)CNS(=O)(=O)/C=C/c1ccccc1)C(=O)Nc1ccc(S(=O)(=O)N2CCCC2)cc1 (centres undefined) 1.26 µM
Cc1ccc(S(=O)(=O)N2CCCC2C(=O)NCc2ccco2)cc1 (centres undefined) 28.2 µM
C/C(Nc1ccc2oc(=O)ccc2c1)=C1/C(=O)CC2[C@@H]1C2(C)C (some centres undefined) 3.98 µM
CCCCNC(=O)CSc1nc2ccc(NC(=O)CSc3nnc(COc4ccccc4C)n3C)cc2s1 3.55 µM
N#CC1=C(N)Oc2n[nH]c(CSc3ccccc3)c2C12C(=O)Nc1ccccc12 (centres undefined) 10 µM
CCN(CC(=O)Nc1ccc2c(c1)OCCO2)Cc1cc(=O)oc2cc(C)c(C)cc12 10 µM
O=C(O)c1cccc(S(=O)(=O)Nc2ccc(O)cc2Sc2nc3ccccc3s2)c1 22.4 µM
CC(=O)Nc1ccc(NC(=O)CSc2nnc(COc3ccccc3C)n2CC2CCCO2)cc1 (centres undefined) 10 µM
CS(=O)(=O)c1ccc2nc(NC(=O)C3C4C=CC(C4)C3C(=O)O)sc2c1 (centres undefined) 5.62 µM
